This is an account of results in PubChem BioAssay (Tox21).

Values joined by “and” are separate entries in the source; they are usually repeats but may differ in a detail not shown here. Equal values may be shown once. Records with an inconclusive call do not appear. Where a call stands in place of a potency, no number is given. Unmarked numbers belong to inactive results. Active and inactive are the calls of the source. The call rests on the fitted dose curve; in most records, active means well fitted cell-killing curve with a large enough effect in the repeat runs (not every such curve was filed as active); inconclusive means weak or mixed curves, or effect the other way; inactive means no such curve, though single readings can be large or run the other way.
Potency means the concentration at half of the fitted maximal effect.

This assay in a line: qHTS assay to identify small molecule antagonists of the farnesoid-X-receptor (FXR) signaling pathway - cell viability counter screen (AID 743221). Further: nearly all actives have a fitted effect of over 50% in size. Conditions: FXR-bla HEK293T viability, CellTiter-Glo luminescence, 16 h; series mostly up to 62.6 µM; activity change, negative = cytotoxicity: at the top concentration. From the text:
National Center for Advancing Translational Sciences [NCATS]
NIH Chemical Genomics Center [NCGC]
U.S. Environmental Protection Agency [EPA]
National Institutes of Environmental Health Sciences [NIEHS]
National Toxicology Program [NTP]
U.S. Food and Drug Administration [FDA]
The farnesoid-X-receptor (FXR), a nuclear hormone receptor, is highly expressed in liver, intestine, kidney and adrenal cortex. Natural ligands of FXR are the bile acids (Cholic acid, Chenodeoxy cholic acid etc). FXR is an important regulator of diverse metabolic pathways, including the bile acid homeostasis, lipid and glucose metabolisms. FXR regulates the expression of target genes by binding either as a monomer or as a heterodimer with the retinoid X receptor (RXR). Numerous studies have reported that FXR exerts protective function during cholestasis, diabetes, liver regeneration, and cancer. To identify compounds that inhibit FXR signaling, GeneBLAzer FXR-UAS-bla HEK 293T cell line (Invitrogen, Carlsbad, CA) containing a beta-lactamase reporter gene under the control of a UAS response element was used to screen the Tox21 10K compound library. The cytotoxicity of the Tox21 compound library against the FXR-bla cell line was tested in parallel by measuring the cell viability using CellTiter-Glo assay in the same wells.
Tox21 Assay Protocol Summary:
FXR-bla cells were dispensed at 5000 cells/5uL/well in 1536-well black wall/clear bottom plates using a Multidrop Combi (Thermo Fisher Scientific, Waltham, MA) dispenser. After the assay plates were incubated at 37 C and 5% CO2 for 5 h, 23 nL of compounds dissolved in DMSO, positive controls or DMSO only was transferred to the assay plate by a Pintool station (Kalypsys, San Diego, CA), followed by addition of 1 uL Chenodeoxycholic acid (50 uM, final concentration in the wells). The assay plates were incubated at 37C for 16 h. After 1 uL of LiveBLAzerTM B/G FRET substrate was added using a Bioraptr Flying Reagent Dispenser (FRD) workstation (Beckman Coulter, Indianapolis, IN), the plates were incubated at room temperature for 2 h, and fluorescence intensity was measured by an Envision plate reader (PerkinElmer, Shelton, CT). For cell viability readout that measures cytotoxicity, 4uL/well of CellTiter-Glo reagent was added into the assay plates using a Bioraptr FRD. After 30 min incubation at room temperature, the luminescence intensity in the plates was measured using a ViewLux plate reader (PerkinElmer).
Regarding `CCCOCC(C)O` (stereo not given), the Potency entry was “inactive”.

Consider `O=C(O)Cc1c[nH]c2ccccc12`, for which the Potency entry was “inactive”.

Regarding `c1cnc2c(c1)ccc1cccnc12`, the Potency was 24.8 µM (active) and 776 nM (active) and 174 nM (active).

Take `COc1c(Cl)ccc(Cl)c1C(=O)O`: the Potency result is “inactive”.

In the case of `CCN(CC)CCNC(=O)c1ccc(N)cc1`, the Potency entry is “inactive”.

Regarding `Nc1cccc(N)n1`, the Potency result is “inactive”.

Turning to `O=c1c(O)c(-c2ccc(O)c(O)c2)oc2cc(O)cc(O)c12`, the Potency entry is “inactive”.

For `CC(CN1c2ccccc2Sc2ccccc21)N(C)C` (stereo not given), the Potency was 49.5 µM (active).

As for `Cc1nnc(NS(=O)(=O)c2ccc(N)cc2)s1`, the Potency entry was “inactive”.

Turning to `O=c1n(CCCN2CCN(c3cccc(Cl)c3)CC2)nc2ccccn12`, the Potency entry is “inactive”.

For the compound `Cc1ccncc1`, the Potency entry was “inactive”.

As to `CC(=O)OC(C)(C)C1CC=C(C)CC1` (stereo not given), the Potency entry was “inactive”.

Consider `C=C(CC(=O)O)C(=O)O`, for which the Potency result was “inactive”.

With `O=C1O[C@H]([C@H](O)CO)C(O)=C1O`, the Potency result is “inactive”.

Take `COc1ccc2cc3[n+](cc2c1OC)CCc1cc2c(cc1-3)OCO2`: the “activity change, negative = cytotoxicity” value is -3.25%.

Regarding `N#CCC(=O)O`, the Potency entry is “inactive”.

On to `OC[C@H]1O[C@@H](Oc2ccc(O)cc2)[C@H](O)[C@@H](O)[C@@H]1O`, for which the Potency entry was “inactive”.

Regarding `OCC(O)CS` (stereo not given), the Potency result was “inactive”.

Regarding `CC/C(C)=N/O`, the Potency result was “inactive”.

Turning to `COc1ccc(N)c(OC)c1`, the Potency result was “inactive”.

On to `CCOC(=O)c1ccc(O)cc1`, for which the Potency entry was “inactive”.

On to `NCCNCCNCCN`, for which the Potency result is “inactive”.

With `Nc1cccc(C(F)(F)F)c1`, the Potency result was “inactive”.

In the case of `C=C1C[C@]23C[C@@]1(O)CC[C@H]2[C@@]12C=C[C@H](O)[C@@](C)(C(=O)O1)[C@H]2[C@@H]3C(=O)O`, the Potency result is “inactive”.

Regarding `CC(=O)OCCC(C)C`, the Potency entry was “inactive”.

As for `O=C1C(N(CO)C(=O)NCO)N(CO)C(=O)N1CO` (stereo not given), the Potency entry is “inactive”.

Consider `NC(=O)NC(N)=O`, for which the Potency result is “inactive”.

For `CC1(C)C(=O)N(Cl)C(=O)N1Cl`, the Potency entry was “inactive”.

On to `CCCCCCCCO`, for which the Potency result was “inactive”.

For the compound `CC(COCC(C)OC(=O)c1ccccc1)OC(=O)c1ccccc1` (stereo not given), the Potency result was “inactive”.

Consider `CS(=O)(=O)c1ccc(Cl)cc1`, for which the Potency result was “inactive”.

In the case of `O=C(NCC1CCCCN1)c1cc(OCC(F)(F)F)ccc1OCC(F)(F)F` (stereo not given), the Potency entry was “inactive”.

`O=C1CCCCCCCCCCC1`: the Potency result is “inactive”.

Take `OCC(CO)(CO)CO`: the Potency entry was “inactive”.

Regarding `CCCCCCC(=O)O`, the Potency entry was “inactive”.

For `Cc1cccc(C)c1[N+](=O)[O-]`, the “activity change, negative = cytotoxicity” value was 1.93%.

With `CO[Si](CCCNCCN)(OC)OC`, the Potency entry was “inactive”.

For the compound `COc1ccc([C@@H]2CC(=O)c3c(O)cc(O[C@@H]4O[C@H](CO[C@@H]5O[C@@H](C)[C@H](O)[C@@H](O)[C@H]5O)[C@@H](O)[C@H](O)[C@H]4O)cc3O2)cc1OC`, the Potency result was “inactive”.

Regarding `O=[N+]([O-])c1ccccc1C(F)(F)F`, the Potency entry was “inactive”.

Turning to `CCn1cc(C(=O)O)c(=O)c2cc3c(cc21)OCO3`, the Potency result is “inactive”.
